# According to PMC11006913:
# How the values were obtained:
# Assay in all cases: PBM; 200 nM protein, PBS
# Conditions in all cases: dsDNA, one strand shown
# HESX1 [1] = target: HESX1 (Homo sapiens, UniProt Q9UBX0 95-180, R165K)
# HOXB4 [2] = target: HOXB4 (Homo sapiens, UniProt P17483 148-234)
# SHOX [3] = target: SHOX (Homo sapiens, UniProt O15266 103-189)
# HESX1 [4] = target: HESX1 (Homo sapiens, UniProt Q9UBX0 95-180)
# HOXA4 = HOXA4 (Homo sapiens, UniProt Q00056 201-287, R217L)
# HOXB4 [5] = target: HOXB4 (Homo sapiens, UniProt P17483 148-234, V174I)
# HOXB4 (Homo sapiens, UniProt P17483 148-234, V174I), sequence (P17483 148-234 V174I): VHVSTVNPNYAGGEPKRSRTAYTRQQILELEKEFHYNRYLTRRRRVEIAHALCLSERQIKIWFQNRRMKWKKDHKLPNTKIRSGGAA
# MSX2 [6] = target: MSX2 (Homo sapiens, UniProt P35548 130-214, R199I)
# MSX2 (Homo sapiens, UniProt P35548 130-214, R199I), sequence (P35548 130-214 R199I): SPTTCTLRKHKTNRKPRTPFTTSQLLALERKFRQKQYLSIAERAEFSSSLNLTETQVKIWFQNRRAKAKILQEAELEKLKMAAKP
# ALX3 [7] = target: ALX3 (Homo sapiens, UniProt O95076 139-225, N203Q)
# ALX3 (Homo sapiens, UniProt O95076 139-225, N203Q), sequence (O95076 139-225 N203Q): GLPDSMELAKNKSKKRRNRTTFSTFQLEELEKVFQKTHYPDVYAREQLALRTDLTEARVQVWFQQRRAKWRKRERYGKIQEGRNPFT
# SHOX [8] = target: SHOX (Homo sapiens, UniProt O15266 103-189, R173C)
# SHOX (Homo sapiens, UniProt O15266 103-189, R173C), sequence (O15266 103-189 R173C): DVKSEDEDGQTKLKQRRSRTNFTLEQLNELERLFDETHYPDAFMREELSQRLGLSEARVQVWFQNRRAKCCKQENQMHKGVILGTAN
# ALX3 [9] = target: ALX3 (Homo sapiens, UniProt O95076 139-225)
# ALX3 (Homo sapiens, UniProt O95076 139-225), sequence (O95076 139-225): as the sequence (O95076 139-225 N203Q) above, with Q65N counted along it
# PROP1 [10] = target: PROP1 (Homo sapiens, UniProt O75360 56-141)
# PROP1 (Homo sapiens, UniProt O75360 56-141), sequence (O75360 56-141): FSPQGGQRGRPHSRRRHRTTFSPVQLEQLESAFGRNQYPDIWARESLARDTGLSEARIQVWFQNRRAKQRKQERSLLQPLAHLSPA
# HESX1 [11] = target: HESX1 (Homo sapiens, UniProt Q9UBX0 95-180, R109Q)
# HESX1 (Homo sapiens, UniProt Q9UBX0 95-180, R109Q), sequence (Q9UBX0 95-180 R109Q): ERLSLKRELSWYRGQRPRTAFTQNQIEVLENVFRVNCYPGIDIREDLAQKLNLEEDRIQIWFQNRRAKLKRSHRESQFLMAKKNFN
# PROP1 [12] = target: PROP1 (Homo sapiens, UniProt O75360 56-141, R99H)
# PROP1 (Homo sapiens, UniProt O75360 56-141, R99H), sequence (O75360 56-141 R99H): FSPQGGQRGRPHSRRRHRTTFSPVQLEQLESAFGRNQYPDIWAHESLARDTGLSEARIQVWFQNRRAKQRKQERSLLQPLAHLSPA
# ALX3 [13] = target: ALX3 (Homo sapiens, UniProt O95076 139-225, L168Q)
# ALX3 (Homo sapiens, UniProt O95076 139-225, L168Q), sequence (O95076 139-225 L168Q): as the sequence (O95076 139-225 N203Q) above, with L30Q, Q65N counted along it
# HESX1 [14] = target: HESX1 (Homo sapiens, UniProt Q9UBX0 95-180, P111T)
# HESX1 (Homo sapiens, UniProt Q9UBX0 95-180, P111T), sequence (Q9UBX0 95-180 P111T): as the sequence (Q9UBX0 95-180 R109Q) above, with Q15R, P17T counted along it
# ALX3 [15] = target: ALX3 (Homo sapiens, UniProt O95076 139-225, L168V)
# ALX3 (Homo sapiens, UniProt O95076 139-225, L168V), sequence (O95076 139-225 L168V): as the sequence (O95076 139-225 N203Q) above, with L30V, Q65N counted along it
# PROP1 [16] = target: PROP1 (Homo sapiens, UniProt O75360 56-141, F88S)
# PROP1 (Homo sapiens, UniProt O75360 56-141, F88S), sequence (O75360 56-141 F88S): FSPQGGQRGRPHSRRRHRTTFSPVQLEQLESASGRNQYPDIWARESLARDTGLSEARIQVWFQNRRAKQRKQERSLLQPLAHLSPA
# MSX2 [17] = target: MSX2 (Homo sapiens, UniProt P35548 130-214, F161Y)
# MSX2 (Homo sapiens, UniProt P35548 130-214, F161Y), sequence (P35548 130-214 F161Y): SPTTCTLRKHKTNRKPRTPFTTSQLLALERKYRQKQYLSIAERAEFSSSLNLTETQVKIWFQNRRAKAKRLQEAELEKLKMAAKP
# HESX1 [18] = target: HESX1 (Homo sapiens, UniProt Q9UBX0 95-180, F115L)
# HESX1 (Homo sapiens, UniProt Q9UBX0 95-180, F115L), sequence (Q9UBX0 95-180 F115L): as the sequence (Q9UBX0 95-180 R109Q) above, with Q15R, F21L counted along it
# ALX3 [19] = target: ALX3 (Homo sapiens, UniProt O95076 139-225, N203S)
# ALX3 (Homo sapiens, UniProt O95076 139-225, N203S), sequence (O95076 139-225 N203S): as the sequence (O95076 139-225 N203Q) above, with Q65S counted along it
# HOXB4 (Homo sapiens, UniProt P17483 148-234), sequence (P17483 148-234): as the sequence (P17483 148-234 V174I) above, with I27V counted along it
# SHOX (Homo sapiens, UniProt O15266 103-189), sequence (O15266 103-189): as the sequence (O15266 103-189 R173C) above, with C71R counted along it
# HESX1 (Homo sapiens, UniProt Q9UBX0 95-180), sequence (Q9UBX0 95-180): as the sequence (Q9UBX0 95-180 R109Q) above, with Q15R counted along it
# HOXA4, sequence (Q00056 201-287 R217L): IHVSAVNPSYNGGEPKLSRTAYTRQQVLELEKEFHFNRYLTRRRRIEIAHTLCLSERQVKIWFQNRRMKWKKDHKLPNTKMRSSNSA
# HESX1 (Homo sapiens, UniProt Q9UBX0 95-180, R165K), sequence (Q9UBX0 95-180 R165K): as the sequence (Q9UBX0 95-180 R109Q) above, with Q15R, R71K counted along it
Sequence,binding signal (HESX1 [1]),binding signal (HOXB4 [2]),binding signal (SHOX [3]),binding signal (HESX1 [4]),binding signal (HOXA4),binding signal (HOXB4 [5]),binding signal (MSX2 [6]),binding signal (ALX3 [7]),binding signal (SHOX [8]),binding signal (ALX3 [9]),binding signal (PROP1 [10]),binding signal (HESX1 [11]),binding signal (PROP1 [12]),binding signal (ALX3 [13]),binding signal (HESX1 [14]),binding signal (ALX3 [15]),binding signal (PROP1 [16]),binding signal (MSX2 [17]),binding signal (HESX1 [18]),binding signal (ALX3 [19])
ATAATTAA,"13.5 upbm affinity estimate (log intensity, higher = more binding, comparable within an allelic series)","13.6 upbm affinity estimate (log intensity, higher = more binding, comparable within an allelic series)","12.7 upbm affinity estimate (log intensity, higher = more binding, comparable within an allelic series)","13.3 upbm affinity estimate (log intensity, higher = more binding, comparable within an allelic series)","13 upbm affinity estimate (log intensity, higher = more binding, comparable within an allelic series)","14.4 upbm affinity estimate (log intensity, higher = more binding, comparable within an allelic series)","13 upbm affinity estimate (log intensity, higher = more binding, comparable within an allelic series)","8.66 upbm affinity estimate (log intensity, higher = more binding, comparable within an allelic series)","10.3 upbm affinity estimate (log intensity, higher = more binding, comparable within an allelic series)","12.9 upbm affinity estimate (log intensity, higher = more binding, comparable within an allelic series)","11.9 upbm affinity estimate (log intensity, higher = more binding, comparable within an allelic series)","9.82 upbm affinity estimate (log intensity, higher = more binding, comparable within an allelic series)","11.9 upbm affinity estimate (log intensity, higher = more binding, comparable within an allelic series)","11.2 upbm affinity estimate (log intensity, higher = more binding, comparable within an allelic series)","12 upbm affinity estimate (log intensity, higher = more binding, comparable within an allelic series)","10.9 upbm affinity estimate (log intensity, higher = more binding, comparable within an allelic series)","8.13 upbm affinity estimate (log intensity, higher = more binding, comparable within an allelic series)","13.5 upbm affinity estimate (log intensity, higher = more binding, comparable within an allelic series)","8.29 upbm affinity estimate (log intensity, higher = more binding, comparable within an allelic series)","8.77 upbm affinity estimate (log intensity, higher = more binding, comparable within an allelic series)"
AGTAATTA,"13 upbm affinity estimate (log intensity, higher = more binding, comparable within an allelic series)","13.6 upbm affinity estimate (log intensity, higher = more binding, comparable within an allelic series)","12.7 upbm affinity estimate (log intensity, higher = more binding, comparable within an allelic series)","13.1 upbm affinity estimate (log intensity, higher = more binding, comparable within an allelic series)","13.1 upbm affinity estimate (log intensity, higher = more binding, comparable within an allelic series)","14.4 upbm affinity estimate (log intensity, higher = more binding, comparable within an allelic series)","13.4 upbm affinity estimate (log intensity, higher = more binding, comparable within an allelic series)","8.6 upbm affinity estimate (log intensity, higher = more binding, comparable within an allelic series)","10 upbm affinity estimate (log intensity, higher = more binding, comparable within an allelic series)","12.8 upbm affinity estimate (log intensity, higher = more binding, comparable within an allelic series)","11.9 upbm affinity estimate (log intensity, higher = more binding, comparable within an allelic series)","9.52 upbm affinity estimate (log intensity, higher = more binding, comparable within an allelic series)","11.9 upbm affinity estimate (log intensity, higher = more binding, comparable within an allelic series)","11 upbm affinity estimate (log intensity, higher = more binding, comparable within an allelic series)","11.6 upbm affinity estimate (log intensity, higher = more binding, comparable within an allelic series)","10.6 upbm affinity estimate (log intensity, higher = more binding, comparable within an allelic series)","7.94 upbm affinity estimate (log intensity, higher = more binding, comparable within an allelic series)","13.9 upbm affinity estimate (log intensity, higher = more binding, comparable within an allelic series)","8.09 upbm affinity estimate (log intensity, higher = more binding, comparable within an allelic series)","8.73 upbm affinity estimate (log intensity, higher = more binding, comparable within an allelic series)"
GTTAATTA,"13.7 upbm affinity estimate (log intensity, higher = more binding, comparable within an allelic series)","13.5 upbm affinity estimate (log intensity, higher = more binding, comparable within an allelic series)","13.1 upbm affinity estimate (log intensity, higher = more binding, comparable within an allelic series)","13.6 upbm affinity estimate (log intensity, higher = more binding, comparable within an allelic series)","13.2 upbm affinity estimate (log intensity, higher = more binding, comparable within an allelic series)","14.3 upbm affinity estimate (log intensity, higher = more binding, comparable within an allelic series)","13.1 upbm affinity estimate (log intensity, higher = more binding, comparable within an allelic series)","8.67 upbm affinity estimate (log intensity, higher = more binding, comparable within an allelic series)","10.7 upbm affinity estimate (log intensity, higher = more binding, comparable within an allelic series)","13 upbm affinity estimate (log intensity, higher = more binding, comparable within an allelic series)","12.1 upbm affinity estimate (log intensity, higher = more binding, comparable within an allelic series)","10.5 upbm affinity estimate (log intensity, higher = more binding, comparable within an allelic series)","12.1 upbm affinity estimate (log intensity, higher = more binding, comparable within an allelic series)","11.5 upbm affinity estimate (log intensity, higher = more binding, comparable within an allelic series)","12.3 upbm affinity estimate (log intensity, higher = more binding, comparable within an allelic series)","11.2 upbm affinity estimate (log intensity, higher = more binding, comparable within an allelic series)","8.2 upbm affinity estimate (log intensity, higher = more binding, comparable within an allelic series)","13.6 upbm affinity estimate (log intensity, higher = more binding, comparable within an allelic series)","8.41 upbm affinity estimate (log intensity, higher = more binding, comparable within an allelic series)","8.84 upbm affinity estimate (log intensity, higher = more binding, comparable within an allelic series)"
CTAATTAA,"13.8 upbm affinity estimate (log intensity, higher = more binding, comparable within an allelic series)","13.3 upbm affinity estimate (log intensity, higher = more binding, comparable within an allelic series)","13.4 upbm affinity estimate (log intensity, higher = more binding, comparable within an allelic series)","13.6 upbm affinity estimate (log intensity, higher = more binding, comparable within an allelic series)","12.9 upbm affinity estimate (log intensity, higher = more binding, comparable within an allelic series)","13.9 upbm affinity estimate (log intensity, higher = more binding, comparable within an allelic series)","13.3 upbm affinity estimate (log intensity, higher = more binding, comparable within an allelic series)","8.64 upbm affinity estimate (log intensity, higher = more binding, comparable within an allelic series)","11.1 upbm affinity estimate (log intensity, higher = more binding, comparable within an allelic series)","12.9 upbm affinity estimate (log intensity, higher = more binding, comparable within an allelic series)","12.2 upbm affinity estimate (log intensity, higher = more binding, comparable within an allelic series)","11.2 upbm affinity estimate (log intensity, higher = more binding, comparable within an allelic series)","12.4 upbm affinity estimate (log intensity, higher = more binding, comparable within an allelic series)","11.6 upbm affinity estimate (log intensity, higher = more binding, comparable within an allelic series)","12.6 upbm affinity estimate (log intensity, higher = more binding, comparable within an allelic series)","11.4 upbm affinity estimate (log intensity, higher = more binding, comparable within an allelic series)","8.3 upbm affinity estimate (log intensity, higher = more binding, comparable within an allelic series)","13.7 upbm affinity estimate (log intensity, higher = more binding, comparable within an allelic series)","8.61 upbm affinity estimate (log intensity, higher = more binding, comparable within an allelic series)","8.84 upbm affinity estimate (log intensity, higher = more binding, comparable within an allelic series)"
